Results as given in PubChem BioAssay AID720648 (The Scripps Research Institute Molecular Screening Center, 2013).
Screen size: about 370,000 compounds; about 3,100 (0.84%) were called active. The list comes from a sample in which actives are over-represented; it also holds similar structures and randomly drawn compounds. A number with no mark means an inactive call.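 The calls were made as follows: active = inhibition above the mean of compounds lying between control limits plus 3 SD, set per campaign (cut at about 8.5% in these data); inactive = the rest.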

Each molecule was assayed against Disintegrin and metalloproteinase domain-containing protein 17 (Homo sapiens) (UniProt P78536) (assay: inhibition of ADAM17 peptide cleavage – biochemical, QFRET, primary screen (AID 720648;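 also: 0% = DMSO-only wells as the low control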)). Settings: recombinant ADAM17, EDANS/DABCYL FRET peptide cleavage; at 6.95 µM; stronger effect = higher value.
Chain of Disintegrin and metalloproteinase domain-containing protein 17 (Homo sapiens) (P78536 215-824 limits assumed): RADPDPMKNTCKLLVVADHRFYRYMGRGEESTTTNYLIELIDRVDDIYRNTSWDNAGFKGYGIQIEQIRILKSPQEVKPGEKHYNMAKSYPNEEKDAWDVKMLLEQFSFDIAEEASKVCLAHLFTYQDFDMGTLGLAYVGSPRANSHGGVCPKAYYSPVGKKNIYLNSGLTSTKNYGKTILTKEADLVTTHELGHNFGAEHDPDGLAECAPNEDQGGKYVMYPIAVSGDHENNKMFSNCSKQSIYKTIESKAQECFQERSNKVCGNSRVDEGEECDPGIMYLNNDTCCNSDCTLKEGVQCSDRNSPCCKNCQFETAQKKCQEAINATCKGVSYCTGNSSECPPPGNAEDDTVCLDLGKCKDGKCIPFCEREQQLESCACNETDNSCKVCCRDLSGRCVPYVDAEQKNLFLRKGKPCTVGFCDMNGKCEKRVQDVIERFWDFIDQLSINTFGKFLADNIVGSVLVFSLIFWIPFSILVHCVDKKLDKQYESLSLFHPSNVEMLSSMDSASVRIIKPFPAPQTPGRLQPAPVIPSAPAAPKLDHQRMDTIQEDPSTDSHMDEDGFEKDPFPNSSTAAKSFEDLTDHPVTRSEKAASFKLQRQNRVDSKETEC

SMILES | inhibition
COc1ccc(NS(=O)(=O)c2ccc(O)c(C(=O)OCC(=O)NC3CCCCC3)c2)cc1 | -2.64%
CCOC(=O)[C@]12CCCCC/C=C\1N(Cc1ccc(OC)cc1)C(=O)[C@H]2CC(=O)NCc1ccc(C)o1 | -1.43%
COC(=O)[C@]12C[C@H](CC(=O)NCCCN3CCCC3=O)C(=O)N(CCc3ccc(OC)c(OC)c3)C1=C[C@H](COCc1ccccc1)O[C@@H]2C | -6.14%
COc1ccccc1C(=O)NC1CCCCN(C(C)C)C1=O (stereo unspecified) | -7.08%
O=C(OC12CCCN(C1)/C(=C/c1ccccc1)C2)c1ccco1 (stereo unspecified) | 6.28%
CCOC(=O)[C@]12CCCCC/C=C\1N(Cc1ccc(OC)cc1)C(=O)[C@H]2CC(=O)N1CCOCC1 | -0.25%
Cc1ccc(-n2c(SCC(=O)Nc3ccc(S(=O)(=O)Nc4nccs4)cc3)nnc2-c2ccncc2)cc1 | -0.27%
Clc1ccc(C(Cn2ccnc2)OCc2ccsc2Cl)c(Cl)c1 (stereo unspecified) | 8.72% (active)
COC(=O)C[C@@H]1CC[C@@H]2[C@@H](COc3ccc(NC(=O)Nc4ccc(F)c(F)c4)cc3C(=O)N2C)O1 | 1.31%
COC(=O)[C@H](C(C)C)N(CCc1cn(Cc2ccccc2)nn1)S(=O)(=O)c1ccc(F)cc1Br | -0.43%
O=C(c1cccc(C(F)(F)F)c1)N1CC[C@H]2[C@H](CCCN2Cc2cc(F)cc(F)c2)C1 | -0.58%
COc1ccc(Cn2cc(CN3CCS(=O)(=O)N(Cc4ccc(-c5cccc(Cl)c5)cc4)C(C)C3=O)nn2)cc1 (stereo unspecified) | 10% (active)
Cc1ccc(/C=N/NC(=O)CSc2nc3ccccc3o2)cc1 | 10.3% (active)
COC(=O)[C@]12C[C@H](CC(=O)N3CCOCC3)C(=O)N(Cc3ccc(Cl)cc3Cl)C1=C[C@H](C(C)C)O[C@@H]2C1CC1 | -2%
Cc1c(C(C)c2ccccc2O)[nH]c2ccccc12 (stereo unspecified) | 4.61%
COc1ccc(C(CNC(=O)c2cc(S(=O)(=O)Nc3cccc(C)c3)ccc2C)N2CCCC2)cc1 (stereo unspecified) | 10.3% (active)
Cn1nc(C(F)(F)F)c(C(=O)Nc2cccc(C(F)(F)F)c2)c1SCc1ccc(Cl)cc1 | 19.8% (active)
COC(=O)c1ccccc1-n1cc(COC(=O)NCCc2ccccc2)nn1 | -7.96%
Cc1ccc(OCCOCCOc2ccc(Br)cc2/C=N\NC(=O)c2ccncc2)cc1 | 10% (active)
C=C(C)C1CC23C(=O)C4(C(=O)c5ccccc5)C[C@@]5(C)CCC(CC2C1(C)C)(C4=O)C35OC (stereo partly specified) | -2.35%
Cc1cc(C)cc(OCC(=O)O/N=C(\N)Cc2ccc([N+](=O)[O-])cc2)c1 | 3.53%
CCC(C)[C@@H](C(=O)OC)N(CCc1cn(Cc2ccccc2)nn1)S(=O)(=O)c1ccccc1Br (stereo partly specified) | 6.37%
CC(CCN1CCC(C(O)(c2ccccc2)c2ccccc2)CC1)Oc1ccc(C(F)(F)F)cc1 (stereo unspecified) | 3.8%
O=C(NCCc1c[nH]c2ccccc12)OCc1cn(-c2c(F)cccc2F)nn1 | -1.78%
COc1ccc(N2CCN(CCNS(=O)(=O)c3ccc(C(C)(C)C)cc3)CC2)cc1 | 1.38%
Cc1cc(C)cc(NS(=O)(=O)c2ccc(Oc3ncc(C(F)(F)F)cc3Cl)cc2)c1 | 10.8% (active)

SMILES | inhibition
C=CCN1C(C(=O)OC)CN(Cc2cn(Cc3ccccc3)nn2)CCS1(=O)=O (stereo unspecified) | 1.41%
C#CCN(C[C@@H]1[C@@H](OC(=O)NC2CC2)[C@@H](OC(=O)NC2CC2)Cn2c(=O)ccc(=O)n21)S(=O)(=O)c1ccc(C)cc1 | -1.79%
Cc1cc(C(=O)NN=C/C=C/c2ccco2)n[nH]1 | -5.03%
O=C(CSc1nc2[nH]c(=O)[nH]c(=O)c2s1)Nc1cccc(F)c1 | -3.92%
CCOC(=O)[C@]12CCCC=C1N(Cc1ccc(OC)cc1)C(=O)[C@@H]2CC(=O)N1CCOCC1 | -0.05%
Cc1cccc(OCCC(=O)OCc2csc(CC(=O)Nc3ccccc3C)n2)c1 | -0.41%
COc1ccc(N2C(=O)C(CC(=O)Nc3ccccc3)N(Cc3ccc(OC)c(OC)c3)C2=O)cc1 (stereo unspecified) | -0.55%
COc1cccc2c(O)cc(=O)n(C)c12 | -4.7%
C=CCN1C(=O)[C@H](CC(=O)N2CCN(C(=O)OCC)CC2)[C@@]2(C(=O)OCC)CCCC=C12 | -4.33%
Oc1ccc(/C=C/c2c(F)cccc2F)c2cccnc12 | -0.42%
COC(=O)c1c(C)[nH]c(C(=O)NCCc2ccc(S(N)(=O)=O)cc2)c1C | -14.5%
O=C1CCC(C(=O)OCC(=O)Nc2ccc(OC(F)F)cc2)=NN1 | 5.95%
CC(=O)Nc1ccc(C(=O)CSc2nnc(Cc3ccccc3)o2)cc1 | 2.43%
COc1ccc([C@@H]2[C@@H]3C(=O)N(C(C)(C)C)C(=O)[C@@H]3[C@]3(Cc4ccccc4)C(=O)N(c4cccc(Br)c4)C(=O)N23)cc1 | 13.1% (active)
COc1ccc(C2(c3ccc(OC)cc3)NC(=O)N(CC(=O)Nc3cc(C)on3)C2=O)cc1 | 2.54%
Cc1onc(C(=O)NN)c1-c1csc(COc2ccccc2)n1 | 9% (active)
CCOc1ccc2nc(Cl)c(C3CC(c4ccccc4)=NN3C(=O)c3cccs3)cc2c1 (stereo unspecified) | -2.13%
COC(=O)[C@H](C(C)C)N1CCc2nnn(Cc3ccc(C)cc3)c2-c2ccccc2S1(=O)=O | 2.97%
CC(C)CNS(=O)(=O)CC1NCCc2ccccc21 (stereo unspecified) | -3.23%
COc1ccc(NS(=O)(=O)c2ccc(C)c(C(=O)NCC(c3cccs3)N3CCOCC3)c2)cc1 (stereo unspecified) | -1.97%
O=C(NC1CCC1)c1ccc(C#CC2CC2)cn1 | -2.55%
O=C1CC[C@@]23CCCN2C(=O)CCC[C@H]3[C@H]1Cc1ccccc1 | -7.14%
c1coc(CCNc2ncnc3ccc(-c4ccc5c(c4)OCO5)cc23)c1 | -61.9%
CCCCNC(=O)C[C@H]1C[C@@]2(C(=O)OC)C(=C[C@H](COCc3ccccc3)O[C@@H]2C)N(Cc2ccc(Cl)cc2Cl)C1=O | 1.2%
CCC(=O)Nc1ccc2c(c1)C(=O)N(C)[C@H]1CC[C@H](CC(=O)NCCOC)O[C@@H]1CO2 | -1.85%
